Data as given in PubChem BioAssay.
The source made the active and inactive calls.

System: not listed separately
Assay: CREB reporter modulators under forskolin, primary screen, cell-based, PC12, CRE-LacZ reporter, forskolin-stimulated (AID 1146);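 further: PC12 cells with 6xCRE LacZ reporter stimulated by forskolin 10 µM; beta-galactosidase reporter signal reflecting CREB driven transcription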
Conditions: luminescence, 4.5 h, higher = more signal, called active from +8 up or from −8 down

SMILES	z-score
CCc1cccc(NC(=O)O[C@H]2[C@H](OC(=O)Nc3ccc4c(c3)OCO4)[C@@H](OC(=O)Nc3ccc4c(c3)OCO4)[C@@H](OC)O[C@@H]2CO)c1	-0.684 (inactive)
CCOC(=O)C[C@H]1[C@H](OC(=O)c2cc3ccccc3oc2=O)[C@@H](NC(=O)c2ccc3ccccc3n2)c2cc(OCCCO)ccc2N1C(=O)c1ccccc1	0.576 (inactive)
CCN1C(=O)[C@H]2[C@H]3[C@H](O)[C@H](O)CC(=NOCC=C(C)CCC=C(C)C)[C@H]3CC[C@H]2C1=O	-0.323 (inactive)
O=C1[C@H]2[C@H]3[C@H](O)[C@H](O)CC(=NOCc4ccccc4)[C@@H]3CC[C@H]2C(=O)N1C1CCCCC1	0.182 (inactive)
CC(C)=CCCC(C)=CCON=C1[C@H]2CCn3c(=O)n(Cc4cc5c(cc4Cl)OCO5)c(=O)n3[C@H]2[C@H](O)[C@@H]2O[C@H]12	0.392 (inactive)
CCCNC(=O)OC[C@H]1O[C@H](CCON=C[C@@H](OC)[C@H](C)C=CCC(=O)OC)C=C[C@@H]1Oc1ccc(OC)cc1	0.963 (inactive)
COC(=O)[C@H](C)NC(=O)[C@@H](C)CO	0.17 (inactive)
C=CCOC(=O)[C@H]1[C@@H]2C(=O)O[C@@H](c3ccccc3)[C@@H](c3ccccc3)N2[C@@H](c2ccc(OCCOC(=O)[C@H]3C[C@H]4C(=O)N5CCC[C@H]5C(=O)N4[C@H]3c3cccc(OCCO)c3)cc2)[C@]12C(=O)Nc1ccc(I)cc12	0.437 (inactive)
CCCCC(=C=CC[C@H](O)c1ccccc1OCCO)C[C@H](O)COCc1ccccc1	0.571 (inactive)
COc1ccc(-c2ccc3c(n2)CCCN3CC(O)CN2CCCc3nc(C)c(C)cc32)cc1 (configuration not stated)	0.536 (inactive)
C[C@H]1Cc2c(-c3ccccc3)nc3c(c2CO1)CN(CCOc1ccccc1)CC3	-1.46 (inactive)

Biological target: Streptavidin (Streptomyces avidinii) (UniProt P22629)
Sequence (P22629 whole entry, looked up): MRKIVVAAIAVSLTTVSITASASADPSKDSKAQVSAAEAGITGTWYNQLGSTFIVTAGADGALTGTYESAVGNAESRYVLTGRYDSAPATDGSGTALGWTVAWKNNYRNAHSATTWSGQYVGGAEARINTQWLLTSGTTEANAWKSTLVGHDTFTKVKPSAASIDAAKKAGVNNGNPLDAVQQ
Assay: streptavidin binders on small-molecule microarray, primary screen, artefact control for SMM compound annotation, biophysical, 635/667 nm fluorescence (AID 1147);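 further: signal reflects streptavidin binding to arrayed compounds as a control protein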
Conditions: streptavidin binding, higher = more signal

SMILES	composite z-score
C=CC[C@@H]1C=C[C@H](ON=C2c3cc(OC)ccc3O[C@H](c3cccc(OC)c3)[C@H]2O)[C@@H](CO)O1	0.0285
COCCOC(=O)N1C(=O)[C@@]2(c3cc(C#CCNC(N)=O)ccc31)[C@H](c1ccc(O)cc1)N1[C@H](c3ccccc3)[C@H](c3ccccc3)OC(=O)[C@H]1[C@@H]2C(=O)N1CCCCCCC1	0.445
CC(C)(C)N1C(=O)[C@H]2[C@H]3[C@H](O)[C@H](O)CC(=NOCc4ccccc4)[C@@H]3CC[C@H]2C1=O	0.33
O=C1C[C@]2(c3ccc([N+](=O)[O-])cc3)C(=O)N(CCN3CCOCC3)c3cc(CO)ccc3[C@H]2N1CC12CC3CC(CC(C3)C1)C2	-0.0783
CC[C@@H](c1ccccc1)n1c(=O)n2n(c1=O)[C@H]1[C@H](O)[C@@H]3O[C@@H]3C(=NOCC(C)C)[C@H]1CC2	-0.36
O=C1[C@H]2[C@H]3[C@H](O)[C@H](O)CC(=NO[C@@H]4O[C@H](CO)[C@@H](O)[C@H](O)[C@H]4O)[C@@H]3CC[C@H]2C(=O)N1Cc1ccc2c(c1)OCO2	0.335
CC(C)=C1C(=O)C(c2ccccc2)=C2CN3C(=O)N(CCc4ccccc4)C(=O)[C@]3(Cc3ccc(F)cc3)[C@H]21	0.0452
CO[C@@H]1COC(=O)CCC[C@@H](C)[C@H](OC)COC(=O)[C@H](Cc2ccccc2)NC(=O)CC=C[C@H]1C	-0.431
Cc1ccc(F)cc1S(=O)(=O)N[C@@H]1CCN(Cc2ccc(CC(C)C)cc2)C1	-0.758
CC(C)[Si]1(C(C)C)O[C@@H](c2ccccc2)c2cc(C3CC3)nc(-c3ccccc3)c21	0.0887
COC(=O)[C@@]1(Cc2ccc(F)cc2)[C@H]2c3cc(C(=O)N(C)C)n(Cc4ccc(OC)c(OC)c4)c3C[C@H]2CN1C(=O)c1ccccc1	0.319
CCOC(=O)CCN1C(=O)[C@H]2[C@H]3[C@H](O)C=CC(=O)[C@@H]3CC[C@H]2C1=O	0.225
C[C@H](c1ccccc1)N1C(=O)[C@H]2[C@@H]3C(=CC[C@H]2C1=O)C(=O)[C@H]1O[C@H]1[C@H]3O	0.108
CS(=O)(=O)CCOC(=O)C1=CC(CCCO)=CC(c2cccs2)N(Cc2cccc(OC(F)(F)F)c2)C=C1C(=O)OCCS(C)(=O)=O (configuration not stated)	1.25
O=C1[C@H]2[C@H]3[C@H](O)[C@H](O)CC(=NO[C@@H]4O[C@H](CO)[C@@H](O)[C@H](O)[C@H]4O)[C@H]3CC[C@H]2C(=O)N1Cc1ccc2c(c1)OCO2	0.595
Cc1cc2c(nc1C)CCCN2CC(C)ON=C1[C@H]2CCn3c(=O)n(-c4ccccc4)c(=O)n3[C@H]2[C@H](O)[C@@H]2O[C@H]12 (some centres not stated)	0.196
Cc1cc(C)c(-c2cc([C@H](C)ON=C3[C@H]4CCn5c(=O)n(-c6ccccc6)c(=O)n5[C@H]4[C@H](O)[C@@H]4O[C@H]34)on2)c(C)c1	0.548
COc1ccc([Si](C)(C)[C@@H]2[C@@H](CCO)O[C@]3(C(=O)N(Cc4ccc(NC(C)=O)cc4)c4ccccc43)[C@H]2C)cc1	0.627

SMILES	composite z-score
c1ccc(C2NCCc3c2[nH]c2ccccc32)cc1 (configuration not stated)	-0.26
CC(=O)C[C@H](O)[C@@H](NC(=O)OC(C)(C)C)C(C)C	-0.3
CO[C@H]1O[C@H](CO)[C@@H](OC(=O)Nc2ccc(C#N)cc2)[C@H](OC(=O)c2cc3ccccc3[nH]2)[C@H]1OC(=O)c1cc2ccccc2[nH]1	0.779
CO[C@@H]1COC(=O)[C@@H]2CCCN2C(=O)[C@@H](C)COC(=O)[C@H](COCc2ccccc2)NC(=O)CC=C[C@H]1C	0.107
COc1ccc(O[C@H]2C=C[C@@H](c3ccccc3)O[C@@H]2COC(=O)CCC(C)=NO[C@H](C)c2cn([C@@H]3COC[C@H]3O)nn2)cc1	2.18
CC(CCC(=O)OC[C@H]1O[C@H](C#Cc2ccccc2)C=C[C@@H]1Oc1ccc(C)cc1)=NO[C@@H](C)c1cn([C@H](CO)Cc2ccccc2)nn1	0.258
CO[C@H]1COC(=O)[C@H](C)COC(=O)CC=C[C@@H](C)[C@H](OC)COC(=O)CC=C[C@@H]1C	-0.436
CCc1cccc(NC(=O)O[C@H]2[C@H](OC(=O)Nc3ccc4c(c3)OCO4)[C@@H](OC(=O)Nc3ccc4c(c3)OCO4)[C@@H](OC)O[C@@H]2CO)c1	1.28
CCOC(=O)C[C@H]1[C@H](OC(=O)c2cc3ccccc3oc2=O)[C@@H](NC(=O)c2ccc3ccccc3n2)c2cc(OCCCO)ccc2N1C(=O)c1ccccc1	0.28
CCN1C(=O)[C@H]2[C@H]3[C@H](O)[C@H](O)CC(=NOCC=C(C)CCC=C(C)C)[C@H]3CC[C@H]2C1=O	-0.298
O=C1[C@H]2[C@H]3[C@H](O)[C@H](O)CC(=NOCc4ccccc4)[C@@H]3CC[C@H]2C(=O)N1C1CCCCC1	-0.0498
CC(C)=CCCC(C)=CCON=C1[C@H]2CCn3c(=O)n(Cc4cc5c(cc4Cl)OCO5)c(=O)n3[C@H]2[C@H](O)[C@@H]2O[C@H]12	0.813
CCCNC(=O)OC[C@H]1O[C@H](CCON=C[C@@H](OC)[C@H](C)C=CCC(=O)OC)C=C[C@@H]1Oc1ccc(OC)cc1	-0.351
COC(=O)[C@H](C)NC(=O)[C@@H](C)CO	0.733
C=CCOC(=O)[C@H]1[C@@H]2C(=O)O[C@@H](c3ccccc3)[C@@H](c3ccccc3)N2[C@@H](c2ccc(OCCOC(=O)[C@H]3C[C@H]4C(=O)N5CCC[C@H]5C(=O)N4[C@H]3c3cccc(OCCO)c3)cc2)[C@]12C(=O)Nc1ccc(I)cc12	2.76
CCCCC(=C=CC[C@H](O)c1ccccc1OCCO)C[C@H](O)COCc1ccccc1	0.395
COc1ccc(-c2ccc3c(n2)CCCN3CC(O)CN2CCCc3nc(C)c(C)cc32)cc1 (configuration not stated)	1.52
C[C@H]1Cc2c(-c3ccccc3)nc3c(c2CO1)CN(CCOc1ccccc1)CC3	0.277
